For 95 molecules, inhibition results are on record in PubChem BioAssay AID1626 (SRMLSC, 2009).

The whole screen tested about 220,000 compounds, of which about 2,000 (0.91%) were called active. About 2% were inconclusive and are not listed. The list is a sample of the results. Results with a measured potency or affinity are listed apart. Values without a mark were called inactive. No stated cut-off is given here; in the data, inconclusive means inhibition above about 80% without an active follow-up result; inactive means below that; test concentration not stated here.

This assay can be described thus: M. tuberculosis H37Rv growth inhibitors, H37Rv strain (AID 1626).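 Further: bacteria incubated seven days before Alamar blue readout; 0% = bacteria only wells and 100% = bacteria with antibiotic wells.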 As to conditions: hits give high values, concentration not given here.
In the case of `Cc1n[nH]c(=O)nc1NCc1ccc(Cl)cc1`, the inhibition is 0.09%.
Take `CC(C)(C)NC(=O)COC(=O)CCC(=O)c1ccc(F)cc1`: the inhibition is -0.61%.
Take `Cc1ccc(/C=N/NC(=O)CNC(=O)c2ccc(S(=O)(=O)N(C)C)cc2)cc1`: the inhibition is -4.56%.
For `Cc1ccnc(NS(=O)(=O)c2ccc(NC(=O)/C=C/c3cccs3)cc2)n1`, the inhibition is 11.1%.
Turning to `CCOC(=O)C1C(c2ccccc2)NC(=S)NC1(C)O` (stereo not given), the inhibition is 1.27%.
Regarding `COc1ccc(Nc2ncc(C(=O)O)c3ccccc23)cc1`, the inhibition was 5.05%.
The figure for `Cc1cc2ccc(C)c(C)c2nc1SCC(=O)c1cccs1` is -3.91%.
Take `Nc1nc(NCC2CCCO2)nc(NCC2CCCO2)c1[N+](=O)[O-]` (stereo not given): the inhibition is -0.89%.
For `O=C(CCCCCN1C(=O)C2C3C=CC(C3)C2C1=O)Nc1nccs1` (stereo not given), the inhibition is -6.21%.
Consider `CCc1cccc(C)c1NC(=S)N1CCCCC1c1cccnc1` (stereo not given), for which the inhibition is 1.2%.
As to `COC(=O)C(C#N)c1nc2ccccc2nc1N1CCN(Cc2ccc3c(c2)OCO3)CC1` (stereo not given), the inhibition was -4.28%.
Regarding `CC(C)COC(=O)C(C#N)c1nc2ccccc2nc1N1CCN(Cc2ccc3c(c2)OCO3)CC1` (stereo not given), the inhibition was 2.75%.
The result for `CC(N=C1NC(C)(C)Cc2ccccc21)C(=O)O` (stereo not given) reads -3.94%; that for `Cn1c(Cn2c(=O)sc3ccccc32)nnc1SCC(=O)NC1CCCC1`, -8.44%.
As for `Cc1cc(C)n(C(=O)c2ccccc2[N+](=O)[O-])n1`, the inhibition is 6.43%.
The result for `Cc1cc(C)n(C(=O)c2ccc([N+](=O)[O-])cc2N)n1` reads -10.3%.
The figure for `CC1C=CCC2C(=O)N(c3ccc(Cl)cc3O)C(=O)C12` (stereo not given) is 10.7%; for `Cc1ccc2nc(/N=C(\N)NC(=O)N3c4ccccc4Sc4ccccc43)nc(C)c2c1` it is 94.5%; for `COc1ccc2nc(/N=C(\N)NC(=O)C(C)(C)C)nc(C)c2c1` it is 14.9%.
For `COc1ccc(CN(CC2CCC(C(=O)O)CC2)C(=S)Nc2cc(C)ccc2C)cc1` (stereo not given), the inhibition is 4.91%.
The figure for `O=C(NC1CSC/C1=N\O)c1ccccc1` (stereo not given) is -2.37%.
For `COc1ccccc1/C=C/C(=O)c1ccc(Cl)cc1`, the inhibition was 19.9%.
The figure for `COc1ccc(/C=C/C(=O)c2ccc(Cl)cc2)c(OC)c1` is 7.24%; for `COc1ccccc1/C=C/C(=O)c1ccccc1` it is 5.69%.
The result for `O=C(/C=C/c1ccccc1Cl)c1ccc(O)cc1` reads 36.8%.
Consider `Cc1nc2nc(SCC(=O)C(C)(C)C)[nH]c2cc1Br`, for which the inhibition was -3.7%.
The figure for `CC(C)(C)c1cc(NC(=O)c2cccc([N+](=O)[O-])c2)no1` is 4.63%; for `CC1(c2nnc(-c3ccccc3)o2)CC(c2ccc(F)cc2)=NO1` (stereo not given) it is -2.41%.
The figure for `COC(=O)c1ccc(N=c2sc(C(=O)OC)cc(=O)n2C)cc1` is 7.67%.
On to `CCOC(=O)c1ccc(N=c2sc(C(=O)OC)cc(=O)n2-c2ccc(C(=O)OCC)cc2)cc1`, for which the inhibition is 63.5%.
The figure for `COc1c(F)c(F)c(C(=O)O)c(Nc2cc(C)cc(C)c2)c1F` is -9.39%; for `O=c1cc(-c2ccccc2F)oc2ccccc12` it is -6.27%; for `O=c1cc(-c2ccc(F)cc2)oc2ccccc12` it is -4.83%.
The result for `N#Cc1cccc(NC(=O)CC2CCCCC2)c1` reads 1.61%; that for `Cc1ccc(N2C(=O)NC(=O)/C(=C\c3ccc(N4CCOCC4)cc3)C2=O)cc1`, -2.37%.
In the case of `CS(=O)(=O)N1CCn2c1nc1ccccc12`, the inhibition is -12.2%.
For `COc1ccc(C2C(C#N)=C(C)NC3=C2C(=O)CC(C)(C)C3)cc1` (stereo not given), the inhibition was 6.62%.
Turning to `CC1=C(C#N)C(c2cccnc2)C2=C(CC(c3ccc(Cl)cc3)CC2=O)N1` (stereo not given), the inhibition was 5.84%.
Regarding `COC(=O)C1=C(C(=O)OC)[C@@H]2N(Cc3ccccc3)c3ccccc3[C@@]23C[C@@H](C(=O)OC)N(C(=O)NC2CCCCC2)C3=N1`, the inhibition is -1.86%.
For the molecule `CC(=O)c1ccc(NC(=O)C2CC(=O)N(Cc3ccccc3)C2)cc1` (stereo not given), the inhibition is -1.96%.
Turning to `CCOc1nc(-c2ccc(Cl)cc2)nc2ccccc12`, the inhibition was -0.59%.
As to `O=C(CCl)N(c1ccc(Cl)cc1)c1c[nH]c2ccccc12`, the inhibition was 75.3%.
The figure for `O=C(CCl)N(Cc1ccccc1)c1ccccc1` is 77.7%; for `CC(=O)N(c1ccc(Cl)cc1)c1c[nH]c2ccccc12` it is -5.95%; for `O=C(N(c1ccccc1)c1ccccc1)N(c1ccccc1)c1ccccc1` it is -4.02%.
As for `CCn1cc(-c2cc(C(F)(F)F)n3nc(C(=O)O)cc3n2)c(C)n1`, the inhibition was -10.8%.
The result for `COc1ccc(C)cc1NC(=O)C1CCCCC1C(=O)O` (stereo not given) reads -8.21%.
Regarding `CCOC(=O)C(NCc1ccc(F)cc1)(NC(=O)c1ccccc1)C(F)(F)F` (stereo not given), the inhibition was -7.14%.
The figure for `Cc1nn(-c2ccccc2)c2[nH]c(=O)c(CNCc3ccc4c(c3)OCO4)cc12` is -1.83%; for `COc1cccc(NCc2cc3c(C(C)(C)C)nn(-c4ccccc4)c3[nH]c2=O)c1` it is -5.67%; for `CC(C)(C)c1nn(-c2ccccc2)c2[nH]c(=O)c(CNc3ccc4c(c3)OCCO4)cc12` it is 4.42%.
For `CCc1ccc(NCc2cc3c(C)nn(-c4ccccc4)c3[nH]c2=O)cc1`, the inhibition is 26%.
Consider `Cc1nn(-c2ccccc2)c2[nH]c(=O)c(CNCCN3CCOCC3)cc12`, for which the inhibition was 3.32%.
The figure for `CCOc1cccc(NCc2cc3c(C(C)(C)C)nn(-c4ccccc4)c3[nH]c2=O)c1` is 70.7%; for `Cn1c(O)c(N=NC(=O)c2ccccc2O)c2ccccc21` it is -0.85%.
With `Cc1cc(C2(c3ccc(O)c(C)c3)OC(=O)c3ccccc32)ccc1O`, the inhibition was -1.73%.
The figure for `CC/C(C)=C1\SC(N2CCOCC2)=NC1=O` is 1.74%.
The result for `Cc1cc(C)nc(N2CCC(C(=O)NCc3ccccc3F)CC2)n1` reads -8.28%; that for `CC(=O)Nc1ccn(-c2ccccc2)n1`, 0.92%; that for `O=C(Nc1ccn(-c2ccccc2)n1)c1ccccc1Br`, 1.33%.
As to `CC(C)(C)C1CCc2sc(-c3nnc(CCl)o3)cc2C1` (stereo not given), the inhibition was 43.6%.
Regarding `COc1cc2[nH]c(=O)n3nc(-c4ccccc4)nc3c2cc1OC`, the inhibition is -2.98%.
On to `Cc1nc2ccc(Cl)cc2nc1C`, for which the inhibition was -12.2%.
Turning to `Cc1nc(N)nc(Cl)c1Cc1ccc(Cl)cc1`, the inhibition was 3.47%.
Consider `COC(=O)/C(C#N)=C/c1c[nH]c2ccccc12`, for which the inhibition is 7.57%.
As to `CCCCn1c(=O)c(C(=O)Nc2ccsc2C(=O)OC)c(O)c2ccccc21`, the inhibition was 1.97%.
The figure for `CCCCCCn1c(=O)c(C(=O)Nc2c(C)n(C)n(-c3ccccc3)c2=O)c(O)c2ccccc21` is -5.05%.
Turning to `CCCCCn1c(=O)c(C(=O)Nc2ccccc2S(N)(=O)=O)c(O)c2ccccc21`, the inhibition was 6.87%.
The result for `CCCCn1c(=O)c(C(=O)Nc2ccccc2)c(O)c2ccccc21` reads -1.05%; that for `CCN(CC)S(=O)(=O)c1cc(C(=O)OCC(=O)NC(=O)c2cccn2C)ccc1C`, -5.23%; that for `O=C(CCNc1ccc(F)cc1)c1cc2ccccc2o1`, -9.46%.
The result for `Cn1cc(Br)c(C(=O)NNC(=O)c2ccc(Br)cc2)n1` reads 6.79%; that for `CCN(CC)c1ccc2c(c1)C(=O)N(C)C2=O`, 7.2%; that for `CCN(CC)c1ccc(NC(=O)CCCCCN2C(=O)c3ccccc3C2=O)cc1`, -10.5%.
`O=C(Nc1ccc2oc(-c3ccccc3Cl)nc2c1)c1cncc(Br)c1`: the inhibition is -3.07%.
`CN(C)/C=N/c1nc(-c2ccc3c(c2)OCO3)cs1`: the inhibition was -11.6%.
The figure for `Brc1ccc(-c2csc(/N=C/N3CCCC3)n2)cc1` is 64.4%; for `COc1ccc(CNC(=O)C2C3C=CC4(CN(Cc5cccnc5)C(=O)C24)O3)cc1` (stereo not given) it is -7.2%.
As to `COc1ccc(NC(=O)C(=O)N/N=C(\C)CC(=O)Nc2ccccn2)c(OC)c1`, the inhibition is -16.2%.
The result for `NS(=O)(=O)c1ccc(NC(=O)CCC2CCCCC2)cc1` reads -3.12%; that for `O=C(CCc1ccc(Oc2cc([N+](=O)[O-])cc([N+](=O)[O-])c2)cc1)N1CCCCC1`, 3.78%.
For the molecule `CC1CCN(C(=O)CCc2ccc(Oc3cc([N+](=O)[O-])cc([N+](=O)[O-])c3)cc2)CC1`, the inhibition was 71.9%.
Consider `CC1(C)S/C(=N/N=C/c2ccco2)NC1=O`, for which the inhibition is 3.45%.
On to `CCOc1ccc(-n2c(N)c(C(=O)N3CCN(C)CC3)sc2=S)cc1`, for which the inhibition was 2.86%.
The result for `CN(C)S(=O)(=O)N1CCN(c2ccc([N+](=O)[O-])c(N3CCOCC3)c2)CC1` reads 6.14%; that for `Cc1c(O)ccc(-c2n[nH]c(C(=O)O)c2-c2nc3ccccc3s2)c1O`, -16.8%.
For `O=C(CC(Sc1n[nH]c(-c2ccccc2)n1)c1ccccc1)NCc1ccccc1` (stereo not given), the inhibition was -4.33%.
For the molecule `O=C(NCc1c(F)cccc1F)c1cc(COc2c(F)cccc2F)on1`, the inhibition is 4.13%.
Take `COC(=O)OCC12CCC(O1)C1(C)C(=O)OCC21` (stereo not given): the inhibition is 2.41%.
The result for `COC(/C=C/Nc1ccc(Br)cc1)=C(C#N)C#N` reads -3.61%.
The result for `CC1CCN(CCC(=O)NN)CC1` reads 1.23%; that for `CCOC(=O)/C(C#N)=N/Nc1ccccc1OC`, 12.6%.
The result for `Nc1nc(Cl)cc(N2CCC(c3cc(-c4ccc(Cl)cc4Cl)n[nH]3)CC2)n1` reads 8.57%; that for `COc1ccc(-c2cc(C3CCN(c4cc(Cl)nc(N)n4)CC3)[nH]n2)cc1`, 4.7%.
As for `O=c1c2c3c(sc2nc2n1N=C(c1cccs1)CS2)CCCC3`, the inhibition is 3.06%.

The inhibition is the change of the read-out against control, counted positive when it falls.
